Active and inactive are the calls of the source. The calls were made as follows: active = hit-call score of the fitted dose curve at least 0.9, where 1 is the maximum; inactive = score below 0.9.
read-out: Cytochrome P450 2C19 (Homo sapiens) (UniProt P33261); experiment: LTEA_HepaRG_CYP2C19: Life Technologies and Expression Analysis (LTEA) Assay for CYP2C19 using HepaRG (AID 2283482); conditions: mRNA level, 48 h; actives raise or lower the signal
Description: LTEA_HepaRG is a cell based, multiplexed-readout assay that uses HepaRG, a human liver cell line, with measurements taken at 48 hours after chemical dosing on a 96-well plate.LTEA_HepaRG_CYP2C19 is one of 102 assay component(s) measured in the LTEA HepaRG cell culture assay. It is a marker of NR mediated metabolism.Data from the assay component LTEA_HepaRG_CYP2C19 was analyzed into 1 endpoint. This assay endpoint, LTEA_HepaRG_CYP2C19, was analyzed with bidirectional fitting relative to DMSO as the negative control and baseline of activity. Using a type of inducible reporter, measures of mRNA induction for gain or loss-of-signal activity can be used to understand regulation of transcription factor activity. To generalize the intended target to other relatable targets, this assay endpoint is annotated to the cyp intended target family, where the subfamily is xenobiotic metabolism.
A total of 1060 chemcials from the ToxCast library were tested in eight-point concentration-response experiments. Cell culture and cytotoxicity assays were conducted at Thermo Fisher Scientific's Custom Services facility (Madison, WI). A single lot of human HepaRG cells (Thermo Fisher Scientific, Frederick, MD) was used for the cell culture experiments. 96-well format collagen type I coated plates of human HepaRG cells were prepared using established methods. Briefly, cryopreserved HepaRG cells were thawed, plated at a density of approximately 100,000 cells/well in HepaRG Thaw, Plate, and General Purpose media (HPRG770, Thermo Fisher Scientific), and incubated for 48 hours. 0.5% DMSO was selected as vehicle control to balance the requisite need of DMSO in HepaRG cultures to maintain differentiation (for example, baseline metabolism, proportions of hepatocytes vs. cholangiocytes), while enabling further hepatic receptor pathway activation (for example, PXR and CAR) in response to chemical exposure. 48 hours after plating, the culture medium was replaced with HepaRG Serum-Free Incudtion Media. Cells were exposed to each test chemical in duplicate and maintained in CO2 incubators for another 48 hours. Chemical plates were thawed to room temperature and 200x concentrations of treatment groups were prepared. 8-point conentration-reponse curves were made with the highest exposure at 100 uM, followed by half-log dilutions, all in 0.5% DMSO. Each test plate contained variouse controls, induction positive controls (1mM phenobarbital), cytotoxicity positive controls ([…] aflatoxin B1), vehicle controls (0.5% DMSO), and total lysis controls (0.5% DMSO). Cell morphology images were taken using an Essen IncuCyte FLR automated microscope, with six 96-well plates imaged in about 24 minutes. Images were captured and exported and JPEG files. Spent culture media was transfered to black-well plates for the LDH assay, and remaining media was sorted at -80 C for later use. Cells were treated with RLT buffer and frozen until shipped for gene expression analysis. Total RNA was isolated from the cell suspension in 75 uL of Buffer RLT (Qiagen, Germantown, MD 20874) by Quintiles/Expression Analysis (Durham, NC) using a custom isolation procedure. Total RNA from each plate well was transferred to a preamplification plate. Fluidigm's 96.96 Dynamic ArrayTM (Fluidigm, Amsterdam, the Netherlands) technology was used for gene expression analyses by quantitative reverse transcription polymerase chain reaction (qRT-PCR, performed by Quintiles/Expression Analysis, Durham, NC)89. Standard TaqManTM Assays (Applied Biosystems/ThermoFisher Scientific, Foster City, CA) were used to assess the expression of 93 genes selected based on their selectivity and sensitivity to important hepatic receptors known to be modulated by environmental chemicals; importance in human hepatocyte functionality; and hepatotoxicity. […]

Sequence of Cytochrome P450 2C19 (Homo sapiens) (P33261 whole entry, looked up): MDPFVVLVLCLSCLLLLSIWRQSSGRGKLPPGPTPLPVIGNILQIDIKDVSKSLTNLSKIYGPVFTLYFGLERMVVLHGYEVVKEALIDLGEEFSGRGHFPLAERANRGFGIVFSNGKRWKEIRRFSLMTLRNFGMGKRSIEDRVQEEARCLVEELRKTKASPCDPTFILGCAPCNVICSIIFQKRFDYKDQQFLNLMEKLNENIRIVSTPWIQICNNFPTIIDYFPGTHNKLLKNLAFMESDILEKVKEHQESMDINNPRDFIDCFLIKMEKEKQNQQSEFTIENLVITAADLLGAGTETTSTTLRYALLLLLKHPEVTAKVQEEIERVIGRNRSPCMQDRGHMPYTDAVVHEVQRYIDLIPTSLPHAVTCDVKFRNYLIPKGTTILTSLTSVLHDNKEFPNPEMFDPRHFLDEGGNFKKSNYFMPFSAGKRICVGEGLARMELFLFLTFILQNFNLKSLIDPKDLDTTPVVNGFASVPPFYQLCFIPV

outcome, inactive:
CC(N)=O
CCCCc1nc2cccnc2n1Cc1ccc(-c2ccccc2-c2nnn[nH]2)cc1
S=c1[nH]c2ccccc2s1
CCCCC(CC)COC(=O)CCCCCCCC(=O)OCC(CC)CCCC (stereo not given)
CCCCCCCC(=O)OC
CC(C)c1cccc(C(C)C)c1
NC=O
CC(C)COC(=O)CCCCC(=O)OCC(C)C
C/C=C/c1ccc(OC)cc1
CC(=O)OCC(COC(C)=O)OC(C)=O
O=C1c2c(O)cccc2Cc2cccc(O)c21
O=C1CCCCC1
CCCCOC(=O)CCCCC(=O)OCCCC
NC(=Nc1ccccc1)Nc1ccccc1
NC1CCCCC1
C#CC(O)C(CC)CCCC (stereo not given)
O=NO
CC(C)OC(=O)C(C)(C)Oc1ccc(C(=O)c2ccc(Cl)cc2)cc1
Oc1ccc(O)cc1
O=C(Oc1ccccc1)c1cccc(C(=O)Oc2ccccc2)c1
Cc1occc(=O)c1O
CC(=O)OC1CC(C)OC(C)O1 (stereo not given)
O=C(O)c1cccnc1
Oc1ccccc1O
CCCCC(CC)CO (stereo not given)
O=C(O)c1[nH]n(-c2ccc(S(=O)(=O)O)cc2)c(=O)c1N=Nc1ccc(S(=O)(=O)O)cc1
CN(C)CCCN(C)CCCN(C)C
CCCCCCCCCCCCCCOS(=O)(=O)O
O=[Si]=O
CCCCCCC(CCCCCCCCCCC(=O)OCC(COC(C)=O)OC(C)=O)OC(C)=O (stereo not given)
CCCCCCCCCC[N+](C)(C)[O-]
CCN(CC)CCOc1ccc(C(=C(Cl)c2ccccc2)c2ccccc2)cc1

AC50, active:
CCC(C)N(C)C(=O)c1cc2ccccc2c(-c2ccccc2Cl)n1 (stereo not given) 4.31 µM
Cc1cc(Cc2ccc(N)c(C)c2)ccc1N 11.5 µM
Cc1cc(SC2=C(O)C[C@@](CCc3ccc(N)cc3)(C(C)C)OC2=O)c(C(C)(C)C)cc1CO 0.972 µM
CS(=O)(=O)c1ccc([C@@H](C[C@H]2CCC(=O)C2)C(=O)Nc2cnccn2)cc1Cl 1.38 µM
CC(C)(O)c1ccc(CNC(=O)c2cccnc2Oc2ccc(F)cc2)cc1 8.99 µM
COc1ccc(C(=O)Nc2nc3ccccc3c(NCc3ccccc3)c2C#N)cc1 22.1 µM
OCC(CO)n1cnc(-c2ccc(F)cc2)c1-c1ccnc(Oc2ccccc2)n1 12.4 µM
CC1=C(C)S(=O)(=O)CCS1(=O)=O 88 µM

Reference: PubChem BioAssay (EPA / NIEHS)
